From PubChem BioAssay (NCATS) come the findings set out here.

Assay [1] concerns CP260. Kind of assay: qHTS profiling for inhibitors of Plasmodium falciparum proliferation (AID 504749). Further: nearly all actives have a fitted effect of over 60% in size. Further: potency means the concentration at half of the fitted maximal effect.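 On activity, negative = inhibition: 0% = DMSO vehicle and full inhibition = artemisinin control.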 The following applies: P. falciparum in erythrocytes, SYBR Green DNA, 72 h; series mostly up to 28.7 µM. Summed up: (§1)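 P. falciparum-infected erythrocytes (0.3% parasitemia, 2.5% hematocrit) incubated with compound 72 h at 37 C, 5% CO2. Parasite DNA detected by SYBR Green after lysis, overnight at room temperature; normalised to 0.29 uM artemisinin and DMSO.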

Assay [2] relates to CP297. The assay is described as above. The following applies: P. falciparum in erythrocytes, SYBR Green DNA, 72 h; series mostly up to 28.7 µM. Summed up:
as §1

The test system of assay [3] is ICS. The description is as above. Conditions: P. falciparum in erythrocytes, SYBR Green DNA, 72 h; series mostly up to 28.7 µM. The method in brief:
as §1

In assay [4] the test system is TAB113. Described as above. Conditions: P. falciparum in erythrocytes, SYBR Green DNA, 72 h; series mostly up to 28.7 µM. The method in brief:
as §1

Assay [5] relates to W2. The assay is described as above. Conditions: P. falciparum in erythrocytes, SYBR Green DNA, 72 h; series mostly up to 12.8 µM. The method in brief:
as §1

Assay [6] is described as follows: NFAT Signaling Pathway (AID 444; active means well fitted curve in either direction with a large enough effect, not every such curve was filed as active;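 further: carbachol stimulus at about its EC50 of 1 µM final; on the % scale 0 is the no-effect control and ±100 the full control effect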). The following applies: Jurkat NFAT-bla M1, carbachol, beta-lactamase ratio, 5 h; at 17.2 µM (top of the series). The method in brief:
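Jurkat cells with NFAT-driven β-lactamase reporter and co-expressed M1 receptor, stimulated with carbachol (final 1 uM, ~EC50), compound titration, 5 h at 37 °C. CCF4 loaded 1 h at RT; 460/530 nm ratio gave %activity and AC50.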

The nature of assay [7]: S16 Schwann cell PMP22 intronic element beta-lactamase assay (AID 624044; calls by dose curve;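 further: 0% = DMSO and -100% = potassium clavulanate positive control; nearly all actives have a fitted effect of over 15% in size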). The following applies: S16 rat Schwann cells, PMP22 element beta-lactamase FRET, 24 h; ratio activity, negative = inhibition: at 38.3 µM (top of the series) unless noted. Summed up:
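Rat S16 Schwann cells with beta-Lac driven by a PMP22 intronic element, compound-treated 24 h at 37 °C. LiveBLAzer FRET B/G read: 460 nm normalized to potassium clavulanate vs DMSO; 535 nm FRET as viability; concentration-effect curves classified.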

Assay [8] relates to CP265. Kind of assay: qHTS profiling for inhibitors of Plasmodium falciparum proliferation (AID 504749). Further: nearly all actives have a fitted effect of over 60% in size. Further: potency means the concentration at half of the fitted maximal effect.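 On activity, negative = inhibition: 0% = DMSO vehicle and full inhibition = artemisinin control.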 Conditions: P. falciparum in erythrocytes, SYBR Green DNA, 72 h; series mostly up to 12.8 µM. The method in brief:
as §1

Assay [9] has as its system CP291. The description is as above. The following applies: P. falciparum in erythrocytes, SYBR Green DNA, 72 h; series mostly up to 28.7 µM. Summed up: as §1
Assay [10] relates to CP325. The description is as above. The following applies: P. falciparum in erythrocytes, SYBR Green DNA, 72 h; series mostly up to 28.7 µM. The method in brief:
as §1

Assay [11] deals with CP329. The assay is described as above. Conditions: P. falciparum in erythrocytes, SYBR Green DNA, 72 h; series mostly up to 28.7 µM. The method in brief:
as §1

Assay [12] concerns CP335. Described as above. Conditions: P. falciparum in erythrocytes, SYBR Green DNA, 72 h; series mostly up to 12.8 µM. The method in brief: as §1
The test system of assay [13] is FAB9. The description is as above. Conditions: P. falciparum in erythrocytes, SYBR Green DNA, 72 h; series mostly up to 28.7 µM. Summed up:
as §1

For assay [14], the system named is JCK. The assay is described as above. Conditions: P. falciparum in erythrocytes, SYBR Green DNA, 72 h; series mostly up to 28.7 µM. Summed up: as §1
Assay [15] relates to PC15. Described as above. The following applies: P. falciparum in erythrocytes, SYBR Green DNA, 72 h; series mostly up to 28.7 µM. Summed up: as §1
Assay [16] concerns PC26. The description is as above. Conditions: P. falciparum in erythrocytes, SYBR Green DNA, 72 h; series mostly up to 28.7 µM. The method in brief:
as §1

The subject of assay [17] is SC27B. The description is as above. Conditions: P. falciparum in erythrocytes, SYBR Green DNA, 72 h; series mostly up to 28.7 µM. The method in brief: as §1
A short description of assay [18]: Cell Viability - Renal Proximal Tubule (AID 545).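 Further: 0% = DMSO only and -100% = 100 µM tamoxifen; nearly all actives have a fitted effect of over 40% in size.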 Conditions: renal proximal tubule cells viability; at 91.7 µM (top of the series), primary cells of rat origin unless noted. The method in brief: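 In this qHTS format, normal rat kidney-derived proximal tubule cells in complete culture medium receive compound titrations, then sit 40 hours at 37 °C before luciferase-based ATP quantitation; potency is reported as AC50 from concentration-response curves.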

Assay [19] can be described thus: qHTS assay for small molecule activators of the p53 signaling pathway (AID 651743; active means well fitted activation curve with a large enough effect in the signal ratio, not every such curve was filed as active; the % refers to the signal ratio; further: % of control where 0% means no effect). Conditions: HCT-116 p53RE-bla, beta-lactamase FRET ratio, 16 h; activation: active compounds read high. The method in brief:
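p53RE-bla HCT-116 cells carrying a beta-lactamase reporter under p53 response elements were exposed to compounds for 16 hours at 37 C. Reporter activity read as fluorescence after 2 hours at room temperature with LiveBLAzer B/G FRET substrate.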

The target of assay [20] is Peroxisome proliferator-activated receptor alpha (Homo sapiens) (UniProt Q07869). Description: qHTS assay for small molecule agonists of the peroxisome proliferator-activated receptor alpha (PPARalpha) signaling pathway (AID 651778). Further: % of control where 0% means no effect. The following applies: PathHunter PPARalpha complementation, chemiluminescence, 6 h; active compounds read high. Summed up:
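Enzyme-fragment complementation assay in which ligand-bound PPARalpha translocates and forms an active enzyme that generates chemiluminescence. Cells were plated overnight, exposed to compound for 6 hr at 37 C, and then given detection reagent for 60 min at room temperature.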

Where “and” joins values, the source holds several entries; their conditions need not be identical. Equal entries are not always repeated. A number with no mark means an inactive call. Records with an inconclusive call do not appear. Calls of active or inactive are those of the source. Unless noted, the call rests on the fitted dose curve; in most records, active means well fitted curve in the direction sought with a large enough effect; inconclusive means small, poorly fitted or top-dose-only effect, or another doubt; inactive means no such curve, though single readings can be large; an effect the other way counts as inactive or inconclusive.

Peroxisome proliferator-activated receptor alpha (Homo sapiens), sequence (Q07869 whole entry, looked up, the tested form may be a part): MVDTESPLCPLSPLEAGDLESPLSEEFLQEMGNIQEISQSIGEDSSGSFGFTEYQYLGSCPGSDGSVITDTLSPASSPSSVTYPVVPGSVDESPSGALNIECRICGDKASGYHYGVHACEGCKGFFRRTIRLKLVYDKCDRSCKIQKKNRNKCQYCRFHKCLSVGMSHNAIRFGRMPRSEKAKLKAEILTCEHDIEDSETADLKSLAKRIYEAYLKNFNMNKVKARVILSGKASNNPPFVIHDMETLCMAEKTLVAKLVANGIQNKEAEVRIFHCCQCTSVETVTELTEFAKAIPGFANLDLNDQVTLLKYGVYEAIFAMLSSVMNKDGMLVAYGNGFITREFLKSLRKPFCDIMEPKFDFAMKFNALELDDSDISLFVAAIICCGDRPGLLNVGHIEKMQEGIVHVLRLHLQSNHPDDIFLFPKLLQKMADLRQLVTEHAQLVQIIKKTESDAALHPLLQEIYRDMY

Consider `O=C1C=C2C=CC3C[C@@]2(O1)C1CCCCN31` (stereo partly specified), for which the Potency in assay [1] is 6.31 µM (active); in [2], 12 µM (active); in [3] it was 7.94 µM (active); in assay [4], 14.1 µM (active); in assay [5], 7.57 µM (active).

For `C[N+]1(C)CCO[C@](O)(c2ccc(-c3ccc([C@]4(O)C[N+](C)(C)CCO4)cc3)cc2)C1`, the activity change, negative = inhibition in assay [6] was -13.9%.

Turning to `CNC(C)[C@@H](O)c1ccccc1` (stereo partly specified), the Potency entry in assay [7], in assay [1], in [8], in assay [9], in assay [10] and in assay [11] was “inactive” throughout. Further, the Potency entry in assay [12], in assay [13], in assay [3], in assay [14], in [15] and in [16] was “inactive” throughout. In addition, the Potency result in assay [17] and in assay [4] was “inactive” each time.

Regarding `C=CC1CN2CCC1CC2C(OC(=O)OCC)c1ccnc2ccc(OC)cc12` (stereo unspecified), in assay [7], the Potency result is “inactive”. Moreover, the Potency was 10 µM (active) in assay [1]; 5.01 µM (active) in assay [8]; 12 µM (active) in assay [9]; 13.5 µM (active) in [10]; 9.53 µM (active) in assay [12]; 10 µM (active) in assay [13]. Moreover, the Potency in assay [3] is 3.98 µM (active); in assay [15] it was 3.98 µM (active); in assay [16], 6.01 µM (active); in [4], 8.91 µM (active); in assay [5], 2.13 µM (active).

Take `C[C@H]1CC[C@@]2(NC1)O[C@@H]1C[C@H]3[C@@H]4CC=C5C[C@@H](O)CC[C@]5(C)[C@@H]4CC[C@]3(C)[C@@H]1[C@@H]2C`: in [6], the activity change, negative = inhibition was 7.82%.

With `CNc1ccc(C(=O)CC(O)CCC(C)C2OC(=O)CC(O)CC(=O)CC(O)CC(O)CC(O)CC(O)CC3(O)CC(O)C(C(=O)OC)C(CC(O[C@@H]4OC(C)C(O)C(N)C4O)/C=C/C=C/C=C/C=C/C=C/C=C/C=C/C2C)O3)cc1` (stereo partly specified), the Potency entry in [8], in assay [9], in assay [2], in [10], in assay [11] and in [12] was “inactive” each time. The Potency result in [13], in assay [14], in assay [15], in [16], in assay [17] and in assay [5] was “inactive” in each case.

In the case of `COc1cc(N)c(Cl)cc1C(=O)N[C@@H]1CN2CCC1CC2`, the Potency entry in assay [7], in [1], in assay [8], in [9], in assay [2] and in [10] was “inactive” throughout. Besides, the Potency result in [11], in assay [12], in [13], in assay [3], in assay [14] and in assay [15] was “inactive” in each case. The Potency entry in [16], in assay [17] and in assay [4] was “inactive” each time.

For the molecule `C[C@@H]1O[C@H](O[C@@H]2C=C3CC[C@H]4[C@@H](CC[C@]5(C)[C@@H](c6ccc(=O)oc6)CC[C@]45O)[C@@]3(C)CC2)[C@@H](O)[C@H](O)[C@@H]1O`, the activity change, negative = inhibition in assay [6] is -39.6% (active). In addition, the Potency entry in [7], in [1], in assay [8], in assay [9], in assay [2] and in assay [10] was “inactive” in each case. Further, the Potency entry in assay [11], in assay [12], in [13], in [3], in assay [14] and in [17] was “inactive” each time. Besides, the Potency result in assay [4] and in assay [5] was “inactive” throughout.

Turning to `COC(=O)NC(=S)Nc1ccccc1NC(=S)NC(=O)OC`, in assay [18], the activity change, negative = cytotoxicity was -14.2%. Also, in [19], the activation is 0% and 3.95%. Moreover, in assay [20], the max response is -4.83% and -0.925%.

For the molecule `COc1ccc(C(=O)OC2C[C@H]3CC[C@@H](C2)N3C)cc1OC` (stereo partly specified), the activity change, negative = inhibition in assay [6] was -18.9%.

Take `CC(C)CC(CN)CC(=O)O` (stereo unspecified): the Potency result in assay [7] is “inactive”.

Take `COP(=S)(OC)Oc1ccc([N+](=O)[O-])cc1`: the activity change, negative = cytotoxicity in assay [18] was -3.77% [at 91.7 µM]. In addition, the activation in assay [19] is 0.285% and 1.15%. Also, in assay [20], the max response is -2.98% and -2.34%.

For `CCCCCCCCCc1ccc(O)cc1`, the activity change, negative = cytotoxicity in [18] is -80.8% (active). In addition, the activation in assay [19] is -1.55% and -0.009%. In addition, in assay [20], the max response was 6.94% and 6.09%.
